The values that follow come from publication PMC7862700, “An all-to-all approach to the identification of sequence-specific readers for epigenetic DNA modifications on cytosine”.

Experiment in all cases: DAPPL (digital affinity profiling via proximity ligation, sequencing); 10 mM Tris-HCl pH 7.5, 50 mM NaCl, 1 mM DTT, 4% glycerol, room temperature, 30 min; GST-TFs on glutathione beads, 16-mer random dsDNA library, 0.1% formaldehyde crosslink after washing; high values mean tight binding
Holding throughout (settings): protein: recombinant; tags: N-terminal GST; dsDNA, one strand shown

For one assay, the target named is T1, FLI1 (Homo sapiens, UniProt Q01543 1-452).
T1 sequence: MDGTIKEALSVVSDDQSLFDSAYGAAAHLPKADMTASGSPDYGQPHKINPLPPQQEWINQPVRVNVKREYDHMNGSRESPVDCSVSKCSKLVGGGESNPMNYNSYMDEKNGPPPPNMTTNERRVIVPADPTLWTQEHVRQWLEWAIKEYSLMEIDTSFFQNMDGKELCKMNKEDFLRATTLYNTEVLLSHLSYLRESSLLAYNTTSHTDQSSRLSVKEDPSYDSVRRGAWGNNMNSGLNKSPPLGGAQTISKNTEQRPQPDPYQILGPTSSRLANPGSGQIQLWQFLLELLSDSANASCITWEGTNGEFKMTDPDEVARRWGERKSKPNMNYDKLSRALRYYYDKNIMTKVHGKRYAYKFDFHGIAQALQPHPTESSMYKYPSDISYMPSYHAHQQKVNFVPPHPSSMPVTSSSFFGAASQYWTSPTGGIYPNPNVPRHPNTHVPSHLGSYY
In a few lines:
(§1)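 Pools were built from human transcription factors expressed in yeast as GST fusions, captured on glutathione beads and DNA-barcoded, along with a tag-only sample. Incubation with 200 nmole of a 16-mer random double-stranded DNA library lasted 30 min at room temperature in Tris/NaCl/DTT/glycerol buffer, and was followed by washing, 0.1% formaldehyde crosslinking, proximity ligation, PCR amplification and Illumina NextSeq500 sequencing. Binding signal is the quotient of each hexamer's read frequency for a factor and its frequency for the tag-only sample.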

For the next assay, the target named is T2, ELK1 (Homo sapiens, UniProt P19419 1-428).
T2 sequence: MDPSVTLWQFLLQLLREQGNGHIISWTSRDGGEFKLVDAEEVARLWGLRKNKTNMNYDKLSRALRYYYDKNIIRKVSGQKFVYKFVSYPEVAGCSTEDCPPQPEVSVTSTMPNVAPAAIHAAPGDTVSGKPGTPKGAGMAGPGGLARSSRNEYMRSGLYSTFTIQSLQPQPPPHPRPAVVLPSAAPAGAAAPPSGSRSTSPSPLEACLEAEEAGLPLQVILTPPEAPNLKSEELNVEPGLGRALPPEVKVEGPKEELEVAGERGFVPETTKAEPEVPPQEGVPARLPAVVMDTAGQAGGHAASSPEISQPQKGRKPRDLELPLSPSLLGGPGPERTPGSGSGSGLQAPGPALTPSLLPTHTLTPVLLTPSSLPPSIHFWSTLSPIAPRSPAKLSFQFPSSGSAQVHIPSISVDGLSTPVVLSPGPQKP
An outline of the steps:
as §1

For another assay, the target named is T3, GABPA (Homo sapiens, UniProt Q06546 1-454).
T3 sequence: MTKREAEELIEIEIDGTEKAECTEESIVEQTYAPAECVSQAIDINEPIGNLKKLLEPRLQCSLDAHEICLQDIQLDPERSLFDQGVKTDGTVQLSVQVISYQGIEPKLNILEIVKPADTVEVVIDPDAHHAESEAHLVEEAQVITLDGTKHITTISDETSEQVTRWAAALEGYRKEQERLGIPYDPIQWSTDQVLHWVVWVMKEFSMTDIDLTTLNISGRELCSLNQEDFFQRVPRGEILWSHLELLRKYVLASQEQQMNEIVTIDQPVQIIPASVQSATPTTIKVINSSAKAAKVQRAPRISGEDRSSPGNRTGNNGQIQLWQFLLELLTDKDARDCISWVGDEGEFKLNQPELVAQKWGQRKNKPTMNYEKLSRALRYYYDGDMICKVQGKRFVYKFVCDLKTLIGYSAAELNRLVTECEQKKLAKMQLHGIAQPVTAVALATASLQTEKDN
In a few lines: as §1

The next assay deals with T4, ERG (Homo sapiens, UniProt P11308 1-479).
T4 sequence: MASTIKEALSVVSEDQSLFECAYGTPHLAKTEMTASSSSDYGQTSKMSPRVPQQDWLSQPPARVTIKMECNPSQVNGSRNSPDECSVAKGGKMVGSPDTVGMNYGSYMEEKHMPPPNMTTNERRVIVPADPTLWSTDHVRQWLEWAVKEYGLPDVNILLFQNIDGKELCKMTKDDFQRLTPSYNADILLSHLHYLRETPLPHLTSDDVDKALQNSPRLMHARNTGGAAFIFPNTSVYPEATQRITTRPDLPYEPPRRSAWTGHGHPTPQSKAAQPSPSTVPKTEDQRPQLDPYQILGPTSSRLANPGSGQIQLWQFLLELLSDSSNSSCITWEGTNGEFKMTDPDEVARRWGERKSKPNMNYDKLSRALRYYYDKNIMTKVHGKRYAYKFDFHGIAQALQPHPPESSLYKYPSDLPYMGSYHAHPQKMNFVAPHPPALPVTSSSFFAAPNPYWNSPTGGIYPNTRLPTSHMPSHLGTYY
An outline of the steps: as §1

The target of the next assay is ELF1 (Homo sapiens, UniProt P32519 1-619). In a few lines: as §1
Another assay has as its target T5, EHF (Homo sapiens, UniProt Q9NZC4 1-300).
T5 sequence: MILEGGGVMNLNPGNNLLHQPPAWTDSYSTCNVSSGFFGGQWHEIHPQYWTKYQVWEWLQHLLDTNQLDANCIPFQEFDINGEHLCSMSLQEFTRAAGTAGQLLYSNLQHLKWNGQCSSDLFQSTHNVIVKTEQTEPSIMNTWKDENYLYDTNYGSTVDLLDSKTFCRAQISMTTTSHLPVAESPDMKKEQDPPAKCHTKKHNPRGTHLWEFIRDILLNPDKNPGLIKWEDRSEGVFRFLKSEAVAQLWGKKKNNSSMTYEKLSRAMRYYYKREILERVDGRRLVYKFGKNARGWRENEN
In a few lines: as §1

A further assay has as its target SPI1 (Homo sapiens, UniProt P17947 1-270). In a few lines:
as §1

A further assay concerns the target SPIB (Homo sapiens, UniProt Q01892 1-262). In a few lines:
as §1

The target of the next assay is T6, ELK3 (Homo sapiens, UniProt P41970 1-407).
T6 sequence: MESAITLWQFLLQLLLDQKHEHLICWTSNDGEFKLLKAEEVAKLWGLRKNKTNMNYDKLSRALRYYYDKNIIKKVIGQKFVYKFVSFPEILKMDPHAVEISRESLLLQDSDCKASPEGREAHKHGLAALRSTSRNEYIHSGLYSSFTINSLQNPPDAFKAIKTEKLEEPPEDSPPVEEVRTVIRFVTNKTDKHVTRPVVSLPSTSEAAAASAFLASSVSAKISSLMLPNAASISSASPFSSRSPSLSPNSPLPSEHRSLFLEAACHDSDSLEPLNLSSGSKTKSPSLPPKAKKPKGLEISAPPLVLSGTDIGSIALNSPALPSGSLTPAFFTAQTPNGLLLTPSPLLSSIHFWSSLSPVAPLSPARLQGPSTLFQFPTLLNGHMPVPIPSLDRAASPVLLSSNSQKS
In a few lines: as §1

Sequence of SPIB (Q01892 whole entry): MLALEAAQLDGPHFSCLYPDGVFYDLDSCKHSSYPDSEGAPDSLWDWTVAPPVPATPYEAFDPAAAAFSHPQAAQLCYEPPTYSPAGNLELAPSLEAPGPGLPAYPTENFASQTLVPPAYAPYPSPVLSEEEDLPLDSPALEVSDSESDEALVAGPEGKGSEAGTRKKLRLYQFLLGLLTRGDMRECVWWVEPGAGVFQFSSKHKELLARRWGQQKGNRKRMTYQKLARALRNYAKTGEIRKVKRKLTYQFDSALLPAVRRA
Sequence of ELF1 (P32519 whole entry): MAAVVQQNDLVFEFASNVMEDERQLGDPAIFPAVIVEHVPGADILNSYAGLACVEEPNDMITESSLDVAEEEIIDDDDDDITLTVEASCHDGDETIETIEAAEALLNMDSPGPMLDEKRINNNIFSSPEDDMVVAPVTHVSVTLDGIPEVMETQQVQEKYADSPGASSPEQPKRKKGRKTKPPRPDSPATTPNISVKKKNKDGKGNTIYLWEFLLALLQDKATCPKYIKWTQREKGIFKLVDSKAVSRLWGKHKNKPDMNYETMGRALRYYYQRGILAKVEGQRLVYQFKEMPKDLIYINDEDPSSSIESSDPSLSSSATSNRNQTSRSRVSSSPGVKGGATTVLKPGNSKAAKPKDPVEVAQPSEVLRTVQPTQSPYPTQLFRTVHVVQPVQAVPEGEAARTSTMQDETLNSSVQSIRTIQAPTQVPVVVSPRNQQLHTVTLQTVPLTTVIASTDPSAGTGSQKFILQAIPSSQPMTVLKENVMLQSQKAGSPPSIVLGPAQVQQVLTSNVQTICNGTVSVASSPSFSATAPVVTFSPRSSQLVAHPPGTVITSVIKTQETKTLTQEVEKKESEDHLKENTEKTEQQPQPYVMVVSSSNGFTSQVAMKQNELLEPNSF

On to TAATAA, for which the binding signal in the assay with FLI1 is 1.17 fold enrichment (6-mer frequency, TF over GST control); with ELK1, 1.19 fold enrichment (6-mer frequency, TF over GST control); with GABPA, 1.21 fold enrichment (6-mer frequency, TF over GST control); in the assay with ERG, 1.22 fold enrichment (6-mer frequency, TF over GST control); with ELF1, 1.16 fold enrichment (6-mer frequency, TF over GST control); with EHF it was 1.24 fold enrichment (6-mer frequency, TF over GST control). The binding signal with SPI1 is 1.09 fold enrichment (6-mer frequency, TF over GST control); with SPIB, 1.27 fold enrichment (6-mer frequency, TF over GST control); in the assay with ELK3, 1.05 fold enrichment (6-mer frequency, TF over GST control).

Turning to CTTCCC, the binding signal with FLI1 was 2.11 fold enrichment (6-mer frequency, TF over GST control); with ELK1, 2.06 fold enrichment (6-mer frequency, TF over GST control); in the assay with GABPA, 2.07 fold enrichment (6-mer frequency, TF over GST control); with ERG it was 2.19 fold enrichment (6-mer frequency, TF over GST control); with ELF1, 2.29 fold enrichment (6-mer frequency, TF over GST control); with EHF, 2.4 fold enrichment (6-mer frequency, TF over GST control). Moreover, the binding signal with SPI1 was 3.35 fold enrichment (6-mer frequency, TF over GST control); with SPIB, 2.45 fold enrichment (6-mer frequency, TF over GST control); with ELK3, 2.08 fold enrichment (6-mer frequency, TF over GST control).

Turning to AACCTG, the binding signal is 1.19 fold enrichment (6-mer frequency, TF over GST control) in the assay with FLI1; 1.2 fold enrichment (6-mer frequency, TF over GST control) with ELK1; 1.17 fold enrichment (6-mer frequency, TF over GST control) in the assay with GABPA; 1.09 fold enrichment (6-mer frequency, TF over GST control) in the assay with ERG; 1.16 fold enrichment (6-mer frequency, TF over GST control) with ELF1; 1.22 fold enrichment (6-mer frequency, TF over GST control) with EHF. Moreover, the binding signal in the assay with SPI1 was 1.27 fold enrichment (6-mer frequency, TF over GST control); with SPIB, 1.12 fold enrichment (6-mer frequency, TF over GST control); with ELK3 it was 1.21 fold enrichment (6-mer frequency, TF over GST control).

Regarding CATCTA, the binding signal was 1.22 fold enrichment (6-mer frequency, TF over GST control) with FLI1; 1.3 fold enrichment (6-mer frequency, TF over GST control) with ELK1; 1.25 fold enrichment (6-mer frequency, TF over GST control) in the assay with GABPA; 1.11 fold enrichment (6-mer frequency, TF over GST control) with ERG; 1.25 fold enrichment (6-mer frequency, TF over GST control) with ELF1; 1.18 fold enrichment (6-mer frequency, TF over GST control) with EHF. In addition, the binding signal in the assay with SPI1 is 1.16 fold enrichment (6-mer frequency, TF over GST control); with SPIB, 1.17 fold enrichment (6-mer frequency, TF over GST control); in the assay with ELK3, 1.13 fold enrichment (6-mer frequency, TF over GST control).

On to GTAAAA, for which the binding signal with FLI1 was 1.05 fold enrichment (6-mer frequency, TF over GST control); in the assay with ELK1 it was 1 fold enrichment (6-mer frequency, TF over GST control); in the assay with GABPA it was 1.18 fold enrichment (6-mer frequency, TF over GST control); in the assay with ERG it was 1.14 fold enrichment (6-mer frequency, TF over GST control); with ELF1, 1.13 fold enrichment (6-mer frequency, TF over GST control); in the assay with EHF, 1.16 fold enrichment (6-mer frequency, TF over GST control). Moreover, the binding signal is 1.3 fold enrichment (6-mer frequency, TF over GST control) with SPI1; 1.1 fold enrichment (6-mer frequency, TF over GST control) with SPIB; 1.11 fold enrichment (6-mer frequency, TF over GST control) with ELK3.

With ATTCTC, the binding signal was 1.35 fold enrichment (6-mer frequency, TF over GST control) with FLI1; 1.27 fold enrichment (6-mer frequency, TF over GST control) with ELK1; 1.32 fold enrichment (6-mer frequency, TF over GST control) in the assay with GABPA; 1.25 fold enrichment (6-mer frequency, TF over GST control) in the assay with ERG; 1.24 fold enrichment (6-mer frequency, TF over GST control) in the assay with ELF1; 1.27 fold enrichment (6-mer frequency, TF over GST control) with EHF. Besides, the binding signal is 1.27 fold enrichment (6-mer frequency, TF over GST control) in the assay with SPI1; 1.32 fold enrichment (6-mer frequency, TF over GST control) with SPIB; 1.42 fold enrichment (6-mer frequency, TF over GST control) in the assay with ELK3.

With AAGTCT, the binding signal was 1.28 fold enrichment (6-mer frequency, TF over GST control) with FLI1; 1.18 fold enrichment (6-mer frequency, TF over GST control) with ELK1; 1.07 fold enrichment (6-mer frequency, TF over GST control) with GABPA; 1.12 fold enrichment (6-mer frequency, TF over GST control) with ERG; 1.14 fold enrichment (6-mer frequency, TF over GST control) with ELF1; 1.13 fold enrichment (6-mer frequency, TF over GST control) in the assay with EHF. Moreover, the binding signal with SPI1 was 1.27 fold enrichment (6-mer frequency, TF over GST control); in the assay with SPIB, 1.29 fold enrichment (6-mer frequency, TF over GST control); with ELK3, 1.18 fold enrichment (6-mer frequency, TF over GST control).

Take AATACT: the binding signal in the assay with FLI1 was 1.16 fold enrichment (6-mer frequency, TF over GST control); with ELK1, 1.19 fold enrichment (6-mer frequency, TF over GST control); with GABPA, 1.23 fold enrichment (6-mer frequency, TF over GST control); with ERG, 1.22 fold enrichment (6-mer frequency, TF over GST control); in the assay with ELF1, 1.29 fold enrichment (6-mer frequency, TF over GST control); with EHF, 1.24 fold enrichment (6-mer frequency, TF over GST control). For the same sequence, the binding signal in the assay with SPI1 is 1.21 fold enrichment (6-mer frequency, TF over GST control); with SPIB it was 1.14 fold enrichment (6-mer frequency, TF over GST control); with ELK3 it was 1.23 fold enrichment (6-mer frequency, TF over GST control).
